Screens as filed in PubChem BioAssay.
KB-V1 cytotox: KB-V1 MDR subline cytotoxicity. AID 1347076. Potency, µM (top dose mostly 46.1 µM), hits mostly cytotoxic. hit rate 3.4% among 400,000. KB-V1 MDR cells viability, CellTiter-Glo, 72 h; note: % is set by controls: 0 for no effect and ±100 for the full control effect; nearly all actives have a fitted effect of over 60% in size
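Drug-selected KB-V1 cells, grown in DMEM lacking phenol red with 10% FBS, receive compound titrations; after three days at 37 degrees C, surviving cell ATP is quantified by CellTiter-Glo luminescence and responses normalized and curve-fitted.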
HT1080 IDH1KD tx: HT-1080 IDH1 knockdown cell toxicity (counter line); hit rate 2% among 360,000; Potency, µM (doses to about 46.1 µM), for inactives: at the highest dose activity, negative = toxicity, most hits filed as cytotoxic; HT-1080 IDH1 knockdown viability, ATP luminescence, 48 h; AID 686971;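 note: 0% = DMSO wells and -100% = cell-free medium wells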
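Luminescent ATP read-out (CellTiter-Glo, 10 min at room temperature) after 48 h compound exposure at 37 °C gave viability of IDH1-knockdown HT-1080 cells. Activity was normalised to DMSO and cell-free wells, then fitted as concentration-response curves.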
HT1080NT lethal: kills 2HG-producing HT-1080-NT fibrosarcoma cells | HT-1080-NT fibrosarcoma viability, CellTiter-Glo ATP luminescence, 48 h | Potency, µM (titrated, usually from 46.1 µM), for the others: at the top dose activity, negative = less viability, hits mostly cytotoxic | hit rate 1.6% among 360,000 | AID 686970;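 note: NT is the 2HG producing partner of a matched IDH1 knockdown line; 0% = DMSO-treated cells and -100% = media-only wells without cells; nearly all actives have a fitted effect of over 55% in size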
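Fibrosarcoma NT cells, 750 per well in 5% FBS RPMI, were exposed to compound for 48 hours. Viability: CellTiter-Glo luminescence.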
SW480 rerep: inducers of DNA re-replication in SW480 colon cancer cells | SW480 DNA re-replication, Hoechst DNA content imaging, 48 h | Potency, µM (titrated, usually from 46.1 µM), inactives show top-dose re-replication activation, actives largely listed as activators | hit rate 1.8% among 340,000; note: % of control where 0% means no effect; nearly all actives have a fitted effect of over 55% in size
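Readout is total intensity of Hoechst-stained nuclei, excited at 405 nm and collected at 500-530 nm. Compound treatment lasted 48 hr at 37 C in 5% CO2 before staining.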
KB-3-1 tox: KB-3-1 parental cell cytotoxicity. hit rate 1.4% among 400,000. KB-3-1 viability, CellTiter-Glo ATP luminescence, 72 h. AID 1347075. Potency, µM (top dose mostly 46.1 µM), actives largely listed as cytotoxic; note: % is set by controls: 0 for no effect and ±100 for the full control effect; nearly all actives have a fitted effect of over 60% in size
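Cytotoxicity measured as CellTiter-Glo luminescence after 72 h at 37 C. Compound titrations were pinned onto drug-naive KB-3-1 parental adenocarcinoma cells grown in DMEM with 10% FBS, and normalized data fitted to concentration-response curves.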
MCF10A rerep: inducers of DNA re-replication in MCF 10A breast cells; hit rate 2.9% among 350,000; MCF 10A DNA re-replication, Hoechst nuclear intensity, 48 h; Potency, µM (highest dose often 46.1 µM), for inactives: at the highest dose activity, positive = re-replication, actives largely listed as activators; AID 624296; note: % of control where 0% means no effect; nearly all actives have a fitted effect of over 50% in size
An asterisk follows results filed as active; i = inactive; ? = inconclusive; / = no result shown; ! = a repeat was not active; [ ] = remark or other dose. Most compounds without a hit are left out; they make up all but 7.9% or so of the library. Calls come from the whole dose curve; as a rule, active = well fitted curve in the direction sought with a large enough effect; inconclusive = small, poorly fitted or top-dose-only effect, or another doubt; inactive = no such curve, though single readings can be large; an effect the other way counts as inactive or inconclusive. Potency is the fitted concentration of half-maximal effect.

SMILES	KB-V1 cytotox	HT1080 IDH1KD tx	HT1080NT lethal	SW480 rerep	KB-3-1 tox	MCF10A rerep
Cc1ccccc1-c1nc(CN2CCC(C(=O)NCCc3ccccc3)CC2)c(C)o1	i	/	/	/	i	/
CCN1CCN(C(=S)Nc2ccc3nc(N4CCN(CC)CC4)cc(C)c3c2)CC1	i	?	-22%	?	?	?
Cc1ccccc1NCc1ccccc1O	i	1%[9.24 µM]	2%	-6%	i	0%
CN(Cc1ccccc1)C(=O)c1cccc(NC(=O)Cc2ccc(NC(=O)C3CCN(C(=O)C4CCC4)CC3)cc2)c1	i	-2%	0%	-6%	i	5%
CCc1ccccc1NCC(=O)Nc1ccc(Cl)c(C(F)(F)F)c1	21µM*	?	?	?	?	?
COc1ccc(-c2cc(C(=O)N3CCN(c4ccccc4)CC3)no2)cc1	21µM*!	?	-20%	-6%	?	?
Cc1ccc(C(=O)CSc2nnc(CNc3ccc(C)cc3C)n2Cc2ccco2)cc1	?	?	?	12%	?	?
O=C(c1ccccc1Cl)N(Cc1ccco1)c1ccccn1	i	/	/	/	i	/
COc1ccc(C(=O)NC(c2ccco2)c2cc(Cl)c3cccnc3c2O)cc1 (stereo not given)	?	/	/	/	i	/
COc1ccc(S(=O)(=O)Nc2c(C(=O)O)[nH]c3ccc(OC)cc23)cc1	?	6%	6%	0%	i	?
CC(C)c1nnc(-c2ccc(Cl)cc2)c(N(C)C)n1	21µM*	-1%	4%	-2%	i	2%
CCN1CCN(C(=O)Nc2cc(Cl)ccc2OC)CC1	i	21%	12%	-8%	i	3.7µM*
Cc1c(C(=O)Nc2ccccc2-c2ccccc2)cccc1[N+](=O)[O-]	15µM*	-3%	-1%	-12%	i	18%
NC(CCc1ccccc1)c1csc(Nc2nccc(C(F)(F)F)n2)n1 (stereo not given)	i	?	16µM*	/	i	/
O=c1cc(-c2ccccc2)[nH]c2nc3ccccc3n12	?	?	?	10µM*	?	6.5µM*
COc1cc(/C=C2\SC(=N)N(c3ccc(F)cc3)C2=O)ccc1O	?	?	?	?	i	18µM*
CCCc1c(NC(=O)Nc2ccc(F)cc2)cnn1-c1ccc(Cl)cc1	?	-20%	-28%	?	9.2µM*	?
CCOCCCn1c(=N)c(S(=O)(=O)c2ccc(C)cc2)cc2c(=O)n3cc(C)ccc3nc21	?	-2%	-3%	?	i	?
COc1ccc(CC(=O)Nc2ccc(S(=O)(=O)N3CCCC3)cc2)c(OC)c1	?	2%	-16%	?	?	0%
O=C(NNS(=O)(=O)c1ccc(Br)cc1)c1ccncc1	i	23%	4%	4%	i	1%
Cc1ccccc1/C=C/C1=NCCN1	?	0%	0%	-85%	i	-4%
O=C(NC1CCCCC1)c1ccc(CSc2nc3ccncc3n2Cc2ccccc2F)cc1	i	/	/	/	i	/
COc1ccc(CN2CC[C@H]3C=CC[C@@H](C(=O)Nc4ccc(Cl)cc4Cl)[C@H]3C2=O)cc1OC	?	/	/	/	i	/
COc1cc2c(cc1OC)C(c1ccc(-c3ccccc3Cl)o1)=NCC2	i	13µM*	?	?	i	?
CCn1cc(S(=O)(=O)c2ccc(OC)cc2)c(=O)c2cc(OC)ccc21	i	-13%	5%	-2%	i	6%
SMILES	KB-V1 cytotox	HT1080 IDH1KD tx	HT1080NT lethal	SW480 rerep	KB-3-1 tox	MCF10A rerep
CCOC(=O)c1c(NC(=O)c2ccc(OC)cc2)sc2c1CCCCC2	i	/	/	/	i	/
O=[N+]([O-])c1cc([N+](=O)[O-])c(Oc2cc(Cl)cc(Cl)c2)cc1NN1CCCCC1	i	-7%	-8%	-4%	i	10%
Cc1c(C(=O)Nc2ccccc2N2CCN(C)CC2)oc2ccc(F)cc12	?	-2%	-21%	?	16µM*	?
CCOC(=O)CSC1=C(C#N)C(c2ccc(C)o2)CC(=O)N1 (stereo not given)	?	0.58µM*	1µM*	0.82µM*	0.58µM*	?
CN(C)CCOc1ccc2c(c1)C(=O)C(=Cc1ncc([N+](=O)[O-])n1C)C2	3.7µM*	6.5µM*	23µM*	/	?	/
COc1ccccc1NS(=O)(=O)c1ccc(C(=O)N2CCN(c3ccccc3)CC2)cc1	i	-9%	-1%	-4%	i	5%
O=C(Cn1ncc(Cl)c(Cl)c1=O)N1CCOCC1	i	13µM*	12µM*	2.9µM*	?	3.7µM*
CCn1cc(CNC(=O)c2cc(COc3ccc(F)cc3Cl)on2)cn1	?	-22%	?	18µM*	?	?
CC(=O)Cc1nsc(NC(=O)c2ccc(-c3ccccc3Cl)o2)n1	?	?	-25%	?	?	12µM*
CCc1cc2c(=O)n(CC(C)C)cnc2s1	?	1%	3%	234%	i	-9%
COc1ccc(NC(=O)CSc2nc3ccccc3cc2Cc2ccccc2)cc1	i	-13%	-8%	9%	i	27%
COc1ccc(-c2oc3ncnc(NCCN4CCOCC4)c3c2-c2ccc(OC)cc2)cc1	?	-1%	1%	8%	?	?
O=C(c1ccccc1)c1sc(N2CCCCCC2)nc1-c1ccccc1	?	-20%	-23%	29%	?	?
CC1=CC(C)=Nc2ccccc2N1	i	-3%	3%	-10%	i	21µM*
Cc1ccc2cc(CN(Cc3ccco3)C(=O)C3CCCCC3)c(=O)[nH]c2c1C	i	19%	8%	-3%	i	1%
Cc1ccc2c(c1)C(=O)CC(c1ccc3c(c1)OCCO3)O2 (stereo not given)	i	-19%	-16%	19%	i	16µM*
